Laboratory results reported in PubChem BioAssay (NCATS).
Active and inactive are the calls of the source. Calls come from the whole dose curve; as a rule, active = well fitted curve in the direction sought with a large enough effect; inactive = no such curve, though single readings can be large or run the other way.

Target: Alpha-galactosidase A (Homo sapiens) (UniProt P06280)
Experiment: Counterscreen for Glucocerebrosidase Inhibitors: qHTS Assay for Human alpha-Galactosidase at pH 4.5 (AID 992); note: 0% is about no effect
Details: purified enzyme, fluorogenic substrate; series mostly up to 76.9 µM; activity change, negative = inhibition: at the top concentration
Outline: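 Steps: enzyme (2 nM final), then compound across 0.7 nM to 77 uM, then 80 uM fluorogenic galactopyranoside substrate; incubate 20 min at room temperature; quench at pH 10; measure fluorescence at 365/440 nm.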

Sequence of Alpha-galactosidase A (Homo sapiens) (P06280 whole entry, looked up): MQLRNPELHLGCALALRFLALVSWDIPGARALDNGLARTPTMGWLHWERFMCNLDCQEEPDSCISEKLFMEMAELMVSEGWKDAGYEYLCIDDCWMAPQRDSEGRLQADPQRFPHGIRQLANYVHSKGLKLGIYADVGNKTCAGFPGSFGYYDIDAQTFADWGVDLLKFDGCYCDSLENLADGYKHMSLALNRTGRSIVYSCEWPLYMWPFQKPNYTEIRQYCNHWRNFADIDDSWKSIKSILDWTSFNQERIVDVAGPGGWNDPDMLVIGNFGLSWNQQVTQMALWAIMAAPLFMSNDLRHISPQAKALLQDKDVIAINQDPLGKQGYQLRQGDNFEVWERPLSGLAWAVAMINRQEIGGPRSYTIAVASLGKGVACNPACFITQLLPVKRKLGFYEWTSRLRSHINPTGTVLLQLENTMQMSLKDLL

SMILES | activity change, negative = inhibition | outcome
Nc1nc2ccc(Cl)cc2c2nc(-c3ccco3)nn12 | -7.74% (inactive) | 
N[C@@H](Cc1c[nH]c2ccccc12)C(=O)O | -1.81% (inactive) | 
CCN(CC)CCCCCCCCOC(=O)c1cc(OC)c(OC)c(OC)c1 | -4.57% (inactive) | 
O=C(O)Cc1c[nH]c2ccc(O)cc12 | 0.722% (inactive) | 
COC(=O)[C@H](NC(=O)c1cc(-c2ccccc2)nc2ccccc12)c1ccccc1 | -7.68% (inactive) | 
Cc1nc(N=Nc2ccc(S(=O)(=O)O)cc2S(=O)(=O)O)c(COP(=O)(O)O)c(C=O)c1O | -2.89% (inactive) | 
NC(=Nc1ccccc1)NC(=O)c1nc(Cl)c(N)nc1N | -2.55% (inactive) | 
O=C(O)C1=CCNCC1 | -1.04% (inactive) | 
CCCCCCCCCCC/C=C\C(C)(C)/C=C\CCCC(=O)O | -4.74% (inactive) | 
N#CC(C#N)=C(N)/C(C#N)=C/c1ccc(O)cc1 | -4.28% (inactive) | 
O=c1[nH]ccc2c(O)cccc12 | 0.968% (inactive) | 
NCCCCN | -2.25% (inactive) | 
COc1ccccc1N1CCN(CCCCN2C(=O)c3ccccc3C2=O)CC1 | 1.89% (inactive) | 
COc1ccccc1N1CCN(CCCNc2c(C)c(=O)n(C)c(=O)n2C)CC1 | 0.911% (inactive) | 
O=C(O)c1ccccc1Nc1cccc(OCc2ccc3ccccc3n2)c1 | -0.0455% (inactive) | 
COc1cc(CC(=O)O)ccc1O | -1.76% (inactive) | 
Cn1cc(C(=O)OCC2CCN(CCNS(C)(=O)=O)CC2)c2ccccc21 | -2.43% (inactive) | 
O=C(O)C1=CCCN(CCON=C(c2ccccc2)c2ccccc2)C1 | -0.683% (inactive) | 
Cc1cccc(C(=O)NCN2CCN(c3ccccc3C#N)CC2)c1 | -4.79% (inactive) | 
NS(=O)(=O)c1cccc2c1c([N+](=O)[O-])cc1nc(O)c(O)nc12 | -4.21% (inactive) | 

SMILES | activity change, negative = inhibition | outcome
CCCCCCN(CCCCCC)C(=O)Cc1c(-c2ccc(F)cc2)[nH]c2ccccc12 | -14% (inactive) | 
CCCCCCCCCCCCCCC[C@H](O)[C@H](N)CO | -2.95% (inactive) | 
O=C(O)c1ccccc1Nc1ccccc1 | -2.16% (inactive) | 
N=C(N)c1ccccc1 | -1.67% (inactive) | 
CC(C)Cn1c(=O)n(C)c(=O)c2[nH]cnc21 | 3.01% (inactive) | 
O=C(O)c1cc2cc(F)ccc2[nH]1 | -0.517% (inactive) | 
NC(N)=NC(N)=Nc1ccccc1 | -0.951% (inactive) | 
O=c1cc(-c2ccccc2)[nH]c2nc(Cl)ccc12 | 0.562% (inactive) | 
Nc1ncnc2c1ncn2C1CCCC1 | 1.95% (inactive) | 
[Li+] | -1.31% (inactive) | 
O=c1oc(Cl)c(Cl)c2ccccc12 | -1.69% (inactive) | 
NC/C=C\C(=O)O |  | inactive
CCCCCCCCCCCCCCSCC(=O)O | -2.82% (inactive) | 
C=CCn1c(=O)c2c(nc(-c3ccc(S(=O)(=O)O)cc3)n2C)n(C)c1=O | 2.86% (inactive) | 
c1ccc(CN2CCC3(CCCc4ccccc43)CC2)cc1 | -4.44% (inactive) | 
NC(=O)CNCCC(c1ccccc1)c1ccccc1 | -1.4% (inactive) | 
CCCCOC(=O)NS(=O)(=O)c1sc(CC(C)C)cc1-c1ccc(Cn2c(CC)nc3c(C)cc(C)nc32)cc1 | -1.56% (inactive) | 
Cn1c(=O)c2[nH]c(-c3ccc(S(=O)(=O)O)cc3)nc2n(C)c1=O | 14.3% (inactive) | 
CN1CCN(c2nc3cc(C(F)(F)F)ccc3n3cccc23)CC1 | -3.85% (inactive) | 
